Results on five molecules are retold here after PubChem BioAssay.

Several values for one entry are separate records, joined by “and”; a condition that tells them apart may be missing. Equal entries are not always repeated. Inconclusive results are not listed. Activity calls are given as the source filed them.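 The calls were made as follows, unless noted: active = normalized viability below 100% at a tested concentration; inactive = the rest.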

Assay [1] can be described thus: viability loss in pontine glioma line – cell-based, SU-DIPG-XXV, MIPE5.0, CellTiter-Glo, qHTS, dose response (AID 1347065; cut-off not given, nearly all actives have AC50 up to about 26 µM;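 also: cells exposed to compound for 48 hours before ATP readout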). As to conditions: CellTiter-Glo ATP luminescence. Background: Cellular ATP, detected with luciferase, serves as a proxy for viable cell number.
Assay [2] is described as follows: sensitizers of A549 cells to miR-34 induction, primary screen, imaging, A549 dox-inducible miR-34, nuclei and caspase counts (AID 1347080;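 active = compounds whose cell count with miR-34 switched on is under 0.7 times the count with it off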). As to conditions: A549 miR-34 inducible, Hoechst nuclei count, 48 h.
The nature of assay [3]: survival rescue of mitochondrial mutant cells in low glucose, primary screen, MELAS cybrids, Rieske KO mouse fibroblasts, CellTiter-Glo (AID 1508586;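 active = mean z-score across replicates of 1.96 or higher in either the MELAS or the Rieske mutant cell line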;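 also: z relative to plate mean and SD of compound and empty wells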).
Assay [4] can be described thus: ovarian cancer cell viability with rucaparib, profiling panel, oncology-focused library, rucaparib conditional (AID 1508598). As to conditions: patient-derived ovarian cancer cells, CellTiter-Glo viability, 144 h, stronger effect = lower value.
Assay [5] can be described thus: JHH-DIPG-1 glioma cell viability, MIPE5.0 library, CellTiter-Glo luminescence, qHTS (AID 1347067; cut-off not given, nearly all actives have AC50 up to about 26 µM;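 also: cells exposed to compound for 48 hours before readout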). As to conditions: JHH-DIPG-1 glioma viability, CellTiter-Glo ATP luminescence.
Assay [6] is described as follows: SU-DIPG-XXV glioma cell viability, MIPE5.0 library, qHTS (AID 1347068; cut-off not given, nearly all actives have IC50 up to about 30 µM). In general terms: qHTS replaces the single test concentration by a dilution series.
Assay [7] can be described thus: kinase inhibitors against Plasmodium liver-stage infection, cell-based, known kinase inhibitor set, luminescence, hepatoma host viability (AID 624392; call rule not given here;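 also: infected cells incubated roughly two days before readout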). As to conditions: Plasmodium liver stage in hepatoma cells, luciferase luminescence, concentration not given here; liver cell % of control: measured here: host liver cell viability; parasite % of control: stronger effect = lower value.

Assay [8] in a line: modifiers of HSF1 nuclear foci, imaging, Selleck Cancer Library (AID 1347162; in the data active = plate-normalised HSF1 focus index below about 0.46). As to conditions: human cells, at 10 µM; SSMD: measured here: HSF1 foci SSMD mean; cell count: measured here: cell number; plate-normalised HSF1 focus index: stronger effect = lower value.
Where [9] appears, read: stronger effect = lower value, cell number ratio, induced over uninduced.
Setting [10] is: measured here: relative caspase fold change +Dox/-Dox.
[11] abbreviates: measured here: total cells with miR-34 induction, stronger effect = lower value.
The mark [12] stands for this setting: measured here: total cells without miR-34 induction.
[13] abbreviates: MELAS cybrid survival, CellTiter-Glo 48 h, stronger effect = higher value.
The mark [14] stands for this setting: Rieske KO mouse fibroblast survival, CellTiter-Glo 72 h.
[15] abbreviates: at 0.000305 µM, OCI-C5x cells, with rucaparib 10 µM, 100% = cells with rucaparib alone.
Where [16] appears, read: at 0.000305 µM, OCI-C5x cells, without rucaparib.
Where [17] appears, read: at 0.000305 µM, OCI-P5x cells, with rucaparib 20 µM, 100% = cells with rucaparib alone.
Setting [18] is: at 0.000305 µM, OCI-P5x cells, without rucaparib.
Where [19] appears, read: at 0.00122 µM, OCI-C5x cells, with rucaparib 10 µM, 100% = cells with rucaparib alone.
Where [20] appears, read: at 0.00122 µM, OCI-C5x cells, without rucaparib.
Setting [21] is: at 0.00122 µM, OCI-P5x cells, with rucaparib 20 µM, 100% = cells with rucaparib alone.
[22] abbreviates: at 0.00122 µM, OCI-P5x cells, without rucaparib.
Setting [23] is: at 0.00488 µM, OCI-C5x cells, with rucaparib 10 µM, 100% = cells with rucaparib alone.
[24] abbreviates: at 0.00488 µM, OCI-C5x cells, without rucaparib.
[25] abbreviates: at 0.00488 µM, OCI-P5x cells, with rucaparib 20 µM, 100% = cells with rucaparib alone.
Where [26] appears, read: at 0.00488 µM, OCI-P5x cells, without rucaparib.
Where [27] appears, read: at 0.0195 µM, OCI-C5x cells, with rucaparib 10 µM, 100% = cells with rucaparib alone.
[28] abbreviates: at 0.0195 µM, OCI-C5x cells, without rucaparib.
The mark [29] stands for this setting: at 0.0195 µM, OCI-P5x cells, with rucaparib 20 µM, 100% = cells with rucaparib alone.
Setting [30] is: at 0.0195 µM, OCI-P5x cells, without rucaparib.
[31] abbreviates: at 0.0781 µM, OCI-C5x cells, with rucaparib 10 µM, 100% = cells with rucaparib alone.
The mark [32] stands for this setting: at 0.0781 µM, OCI-C5x cells, without rucaparib.
Where [33] appears, read: at 0.0781 µM, OCI-P5x cells, with rucaparib 20 µM, 100% = cells with rucaparib alone.
[34] abbreviates: at 0.0781 µM, OCI-P5x cells, without rucaparib.
Where [35] appears, read: at 0.313 µM, OCI-C5x cells, with rucaparib 10 µM, 100% = cells with rucaparib alone.
Setting [36] is: at 0.313 µM, OCI-C5x cells, without rucaparib.
Setting [37] is: at 0.313 µM, OCI-P5x cells, with rucaparib 20 µM, 100% = cells with rucaparib alone.
Setting [38] is: at 0.313 µM, OCI-P5x cells, without rucaparib.
The mark [39] stands for this setting: at 1.25 µM, OCI-C5x cells, with rucaparib 10 µM, 100% = cells with rucaparib alone.
[40] abbreviates: at 1.25 µM, OCI-C5x cells, without rucaparib.
Where [41] appears, read: at 1.25 µM, OCI-P5x cells, with rucaparib 20 µM, 100% = cells with rucaparib alone.
[42] abbreviates: at 1.25 µM, OCI-P5x cells, without rucaparib.
The mark [43] stands for this setting: at 5 µM, OCI-C5x cells, with rucaparib 10 µM, 100% = cells with rucaparib alone.
Setting [44] is: at 5 µM, OCI-C5x cells, without rucaparib.
[45] abbreviates: at 5 µM, OCI-P5x cells, with rucaparib 20 µM, 100% = cells with rucaparib alone.
Setting [46] is: at 5 µM, OCI-P5x cells, without rucaparib.

Broadly, the AC50 is the concentration at which the activity in the assay is half-maximal. For orientation: viability means a read-out of living cells in per cent, often relative to untreated cells. On to `CN1CCN(c2ccc(OC(F)(F)F)c(Nc3ncc4c(n3)-c3c(c(C(N)=O)nn3CCO)CC4)c2)CC1`, for which the AC50 in assay [1] is 0.118 µM (active). The fold change in assay [2] (setting [9]) is 0.983 (inactive); in assay [2] (setting [10]) it was 0.326. The figures for the cell count in assay [2] (setting [11]) and in assay [2] (setting [12]) were 1120 and 1140, respectively. Besides, the z-score was 1.84 (inactive) in assay [3] (setting [13]) and -0.694 in assay [3] (setting [14]). The viability in assay [4] (setting [15]) was 119% (inactive); in assay [4] (setting [16]) it was 114% (inactive); in assay [4] (setting [17]), 90% (active); in assay [4] (setting [18]) it was 84.5% (active); in assay [4] (setting [19]), 125% (inactive); in assay [4] (setting [20]), 112% (inactive). The viability in assay [4] (setting [21]) is 94.4% (active); in assay [4] (setting [22]), 86.5% (active); in assay [4] (setting [23]), 123% (inactive); in assay [4] (setting [24]), 105% (inactive); in assay [4] (setting [25]), 88.1% (active); in assay [4] (setting [26]), 58.9% (active). In addition, the viability in assay [4] (setting [27]) was 125% (inactive); in assay [4] (setting [28]), 60% (active); in assay [4] (setting [29]), 78.1% (active); in assay [4] (setting [30]), 20.2% (active); in assay [4] (setting [31]), 67.6% (active); in assay [4] (setting [32]), 40.8% (active). Besides, the viability in assay [4] (setting [33]) is 64.7% (active); in assay [4] (setting [34]), 14.3% (active); in assay [4] (setting [35]), 49.1% (active); in assay [4] (setting [36]), 27.6% (active); in assay [4] (setting [37]), 70% (active); in assay [4] (setting [38]), 13.1% (active). Also, the viability in assay [4] (setting [39]) is 37.5% (active); in assay [4] (setting [40]), 28.9% (active); in assay [4] (setting [41]), 73.8% (active); in assay [4] (setting [42]) it was 13.7% (active); in assay [4] (setting [43]), 40.7% (active); in assay [4] (setting [44]) it was 26.6% (active). Further, the viability is 74.1% (active) in assay [4] (setting [45]) and 14.5% (active) in assay [4] (setting [46]).

In the case of `Cc1csc(NC(=O)c2sc3nc4c(c(C(F)(F)F)c3c2N)CCC4)n1`, the outcome in assay [5] was inactive.

Regarding `COc1cc2nccc(Oc3ccc(NC(=O)c4cn(C(C)C)c(=O)n(-c5ccc(F)cc5)c4=O)cc3F)c2cc1OC`, the molecule was called inactive in assay [5] and in assay [6].

Consider `CC1Cc2ccccc2N1C(=O)Cc1nc(N2CCOCC2)cc(=O)[nH]1` (configuration not stated), for which, in assay [5], the molecule was called inactive.

Consider `S=C(NCc1ccc2c(c1)OCO2)N1CCN(c2ncnc3c2oc2ccccc23)CC1`, for which the liver cell % of control in assay [7] is 79.8% and 74.8% and 83.5%. The parasite % of control in assay [7] is 3.34% (inactive) and 4.31% (inactive) and 22.8% (inactive). In addition, the concentration at half-maximal activity (AC50) in assay [1] is 18.6 µM (active). The fold change is 0.868 (inactive) in assay [2] (setting [9]) and 1.07 in assay [2] (setting [10]). In addition, the cell count in assay [2] (setting [11]) amounted to 3980; in assay [2] (setting [12]), 4580; in assay [8], 7510. The same molecule registered an SSMD in assay [8] of 2.08. For the same molecule, the plate-normalised HSF1 focus index in assay [8] was 1.08 (inactive). Besides, the results for the z-score in assay [3] (setting [13]) and in assay [3] (setting [14]) were -0.551 (inactive) and 0.864, respectively. Moreover, the viability in assay [4] (setting [15]) is 112% (inactive); in assay [4] (setting [16]) it was 101% (inactive); in assay [4] (setting [17]), 89.7% (active); in assay [4] (setting [18]), 92.1% (active); in assay [4] (setting [19]), 117% (inactive); in assay [4] (setting [20]) it was 100% (inactive). Also, the viability in assay [4] (setting [21]) is 96.6% (active); in assay [4] (setting [22]), 98.2% (active); in assay [4] (setting [23]), 109% (inactive); in assay [4] (setting [24]), 104% (inactive); in assay [4] (setting [25]), 97.2% (active); in assay [4] (setting [26]), 95.2% (active). Also, the viability in assay [4] (setting [27]) is 105% (inactive); in assay [4] (setting [28]), 98.9% (active); in assay [4] (setting [29]), 109% (inactive); in assay [4] (setting [30]), 105% (inactive); in assay [4] (setting [31]), 115% (inactive); in assay [4] (setting [32]), 111% (inactive). Moreover, the viability in assay [4] (setting [33]) was 110% (inactive); in assay [4] (setting [34]), 101% (inactive); in assay [4] (setting [35]) it was 110% (inactive); in assay [4] (setting [36]), 111% (inactive); in assay [4] (setting [37]), 105% (inactive); in assay [4] (setting [38]) it was 104% (inactive). Further, the viability in assay [4] (setting [39]) is 118% (inactive); in assay [4] (setting [40]), 107% (inactive); in assay [4] (setting [41]), 103% (inactive); in assay [4] (setting [42]), 103% (inactive); in assay [4] (setting [43]) it was 128% (inactive); in assay [4] (setting [44]), 129% (inactive). Also, the viability in assay [4] (setting [45]) and in assay [4] (setting [46]) was 101% (inactive) throughout.
